Test results as given in PubChem BioAssay (NCATS).
Records with an inconclusive call do not appear. Entries that show only a call come without a potency. The source holds several records for some structures; these can differ, active in one and inactive in another. The source made the active and inactive calls. Unless noted, calls come from the whole dose curve; as a rule, active = well fitted curve in the direction sought with a large enough effect; inconclusive = small, poorly fitted or top-dose-only effect, or another doubt; inactive = no such curve, though single readings can be large; an effect the other way counts as inactive or inconclusive.

Key:
[1] = target: Calcium and integrin-binding protein 1 (Homo sapiens) (UniProt Q99828); assay: Primary qHTS for Identification of Calcium Integrin Binding Protein 1 (CIB1) Competitor (AID 1508620);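 note: GST tagged CIB1 binding a fluorescein labelled alphaIIb integrin peptide tracer; top concentration of the series differs between compounds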
Calcium and integrin-binding protein 1 (Homo sapiens), sequence (Q99828 whole entry, looked up): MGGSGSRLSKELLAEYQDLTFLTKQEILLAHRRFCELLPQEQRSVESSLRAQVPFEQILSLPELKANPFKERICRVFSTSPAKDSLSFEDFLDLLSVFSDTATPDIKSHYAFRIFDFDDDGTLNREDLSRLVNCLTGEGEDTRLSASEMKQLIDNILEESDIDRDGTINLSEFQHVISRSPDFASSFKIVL
How it was run: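 CIB1-GST (1 uM final) and compound incubated 15 min at room temperature before adding FITC-alphaIIb peptide tracer (100 nM final). Competition for binding read by fluorescence polarization (ex 480, em 540) after another 15 min at room temperature.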

[2] = Primary qHTS for small molecule stabilizers of the endoplasmic reticulum resident proteome: Secreted ER Calcium Modulated Protein (SERCaMP) assay (AID 1508630); note: potency is the fitted concentration of half-maximal effect
How it was run: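 GLuc-SERCaMP-expressing SH-SY5Y cells, pretreated 16 h with compound, are challenged with thapsigargin to empty ER calcium stores; after 4 h, coelenterazine is added directly to the medium and luminescence is imaged.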

[3] = A High-Content qHTS Against Drug Library for the Identification of Small Molecules that Inhibit DYT1 Early Onset Primary Dystonia-Associated Cell Pathology (AID 1645839; calls by dose curve; note: potency is the fitted concentration of half-maximal effect)
How it was run: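 In this high-content image screen, delE TorsinA mislocalization in inducible Flp-In 293 cells is scored as %pathology, with cell count serving as the counterscreen. Compound exposure lasts 48 h under tetracycline induction in reduced-serum medium.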

[4] = target: Cytochrome P450 2D6 (Homo sapiens) (UniProt P10635); assay: Cytochrome P450 family 2 subfamily D member 6 (CYP2D6) small molecule antagonists: luciferase biochemical (cell-free) qHTS assay (AID 1645840; active = well fitted curve in the direction sought with a large enough effect in the repeat runs; an effect the other way counts as inactive or inconclusive; note: series mostly up to about 57 µM; nearly all actives have a fitted effect of over 55% in size)
Cytochrome P450 2D6 (Homo sapiens), sequence (P10635 whole entry, looked up): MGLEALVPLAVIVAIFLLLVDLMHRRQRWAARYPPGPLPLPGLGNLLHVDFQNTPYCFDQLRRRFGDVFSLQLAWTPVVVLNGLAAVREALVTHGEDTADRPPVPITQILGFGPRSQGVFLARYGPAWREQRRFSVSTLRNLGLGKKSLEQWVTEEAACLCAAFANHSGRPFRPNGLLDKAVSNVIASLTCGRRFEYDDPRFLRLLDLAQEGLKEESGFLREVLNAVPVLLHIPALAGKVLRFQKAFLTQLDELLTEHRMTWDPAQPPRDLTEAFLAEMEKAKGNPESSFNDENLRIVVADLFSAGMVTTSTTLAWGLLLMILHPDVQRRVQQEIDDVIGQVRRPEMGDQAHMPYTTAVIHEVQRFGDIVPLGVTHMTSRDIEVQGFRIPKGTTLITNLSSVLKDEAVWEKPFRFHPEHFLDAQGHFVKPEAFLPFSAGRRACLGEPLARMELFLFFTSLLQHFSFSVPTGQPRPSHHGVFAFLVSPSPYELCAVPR
How it was run: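 P450-Glo luminescent screen: recombinant CYP2D6 enzyme–proluciferin substrate mix preincubated with compound 10 min at room temperature, then NADPH regeneration added for 1 h at room temperature. Detection reagent added for 20 min; luciferin light read as relative luminescence units.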

[5] = target: Cytochrome P450 2C9 (Homo sapiens) (UniProt P11712); assay: Cytochrome P450 family 2 subfamily C member 9 (CYP2C9) small molecule antagonists: luciferase biochemical (cell-free) qHTS assay (AID 1645842; active = well fitted curve in the direction sought with a large enough effect in the repeat runs; an effect the other way counts as inactive or inconclusive; note: nearly all actives have a fitted effect of over 55% in size; note: potency is the fitted concentration of half-maximal effect)
Cytochrome P450 2C9 (Homo sapiens), sequence (P11712 whole entry, looked up): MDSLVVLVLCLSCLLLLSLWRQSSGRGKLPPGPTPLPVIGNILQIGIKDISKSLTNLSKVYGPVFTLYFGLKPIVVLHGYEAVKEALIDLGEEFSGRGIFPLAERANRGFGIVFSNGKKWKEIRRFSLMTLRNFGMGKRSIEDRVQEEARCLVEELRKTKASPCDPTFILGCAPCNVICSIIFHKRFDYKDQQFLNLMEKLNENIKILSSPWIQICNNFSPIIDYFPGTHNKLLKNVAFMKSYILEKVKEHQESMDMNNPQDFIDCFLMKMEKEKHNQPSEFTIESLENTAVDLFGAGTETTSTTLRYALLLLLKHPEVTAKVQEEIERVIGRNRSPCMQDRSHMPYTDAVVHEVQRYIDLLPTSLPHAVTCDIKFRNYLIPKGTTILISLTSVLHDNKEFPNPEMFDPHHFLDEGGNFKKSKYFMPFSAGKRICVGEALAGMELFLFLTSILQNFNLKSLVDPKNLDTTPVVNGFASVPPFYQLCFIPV
How it was run: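 Luminescence, after 20 min with luciferin detection reagent, reflected CYP2C9 turnover during a 1 h NADPH-driven reaction at 37C. Enzyme-substrate mix contained 0.4% bovine serum albumin and was preincubated with compound 10 min at room temperature.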

Papain (Carica papaya) = Papain (Carica papaya) (UniProt P00784); assay: Primary qHTS assay for inhibitors of the protease papain (AID 1645873);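 note: papain turnover of Z-FR-AMC read as the AMC fluorescence gain over 10 min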; note: potency is the fitted concentration of half-maximal effect
Papain (Carica papaya), sequence (P00784 whole entry, looked up): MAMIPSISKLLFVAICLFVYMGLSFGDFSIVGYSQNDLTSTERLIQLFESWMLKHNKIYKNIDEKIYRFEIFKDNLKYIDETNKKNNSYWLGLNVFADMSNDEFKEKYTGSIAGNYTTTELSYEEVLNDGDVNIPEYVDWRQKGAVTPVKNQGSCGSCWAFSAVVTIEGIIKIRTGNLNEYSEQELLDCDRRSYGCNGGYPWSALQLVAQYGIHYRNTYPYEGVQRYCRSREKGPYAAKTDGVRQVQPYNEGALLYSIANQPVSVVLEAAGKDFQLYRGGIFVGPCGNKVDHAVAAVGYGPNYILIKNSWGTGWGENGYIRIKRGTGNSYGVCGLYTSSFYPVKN

Row | Structure (SMILES) | outcome [1] | Potency [2] | Potency [3] | Potency [4] | Potency [5] | Potency (Papain (Carica papaya))
1 | CCc1ccc(CCOc2ccc(CC3SC(=O)NC3=O)cc2)nc1 (stereo not drawn) | inactive | inactive | inactive | inactive | – | –
2 | CCc1cc(Nc2nccc(-c3c(-c4ccc(OC)c(C(=O)Nc5c(F)cccc5F)c4)nc4ccccn34)n2)c(OC)cc1N1CCC(N2CCN(S(C)(=O)=O)CC2)CC1 | inactive | 0.006 µM (active) | – | – | – | –
3 | NC(N)=NC(=O)c1nc(Cl)c(N)nc1N | inactive | inactive | inactive | inactive | inactive | 28.2 µM (active)
4 | N#CC[C@H](C1CCCC1)n1cc(-c2ncnc3[nH]ccc23)cn1 | inactive | inactive | – | – | – | –
5 | Cn1cnc([N+](=O)[O-])c1Sc1ncnc2nc[nH]c12 | inactive | inactive | 35.5 µM (active) and inactive | inactive | inactive | inactive
6 | COCCNCCCn1c(C(=O)CF)c(-c2ccc(C)cc2)c2c(N)ncnc21 | inactive | inactive | – | – | – | –
7 | O=C1CCc2cc(OCCCCc3nnnn3C3CCCCC3)ccc2N1 | inactive | inactive | inactive | inactive | 6.17 µM (active) | inactive
8 | COc1ccc(C2=N[C@H](c3ccc(Cl)cc3)[C@H](c3ccc(Cl)cc3)N2C(=O)N2CCNC(=O)C2)c(OC(C)C)c1 | inactive | inactive | – | – | – | –
9 | O=C(c1cc(Cc2n[nH]c(=O)c3ccccc23)ccc1F)N1CCN(C(=O)C2CC2)CC1 | inactive | inactive | – | – | – | –
10 | NC[C@H](O)c1ccc(O)c(O)c1 | inactive | inactive | inactive | inactive | – | –
11 | Cc1cccc(-c2nn(C(=S)Nc3ccccc3)cc2-c2ccnc3ccccc23)n1 | inactive | inactive | – | – | – | –
